For some of these results: Potency and affinity values are given separately. Activity calls are given as the source filed them.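 How the source made its calls, unless noted: active means primary screen inhibitor hit that blocks the TRPC4 channel at some tested dose, yielding a dose curve; inactive means the rest.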

Test [1] concerns TRPC4 beta (transient receptor potential cation channel C4), mouse. The test is described as follows: activators of mouse TRPC4 channel, confirmation, cell-based, Fluo4 calcium, HEK293 TRPC4beta/mu-opioid, duplicates, 10 µM (AID 2426;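 active means fluorescence ratio normalized to control raised more than 50% in primary screen plus both repeat runs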;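 on activation: percent rise of integrated ratio over buffer wells lacking compound which define 0%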). Particulars: Fluo4 calcium fluorescence, at 10 µM; stronger effect = higher value.
In test [2] the test system is transient receptor potential cation channel C4 beta (TRPC4), mouse. The test is described as follows: activators of mouse TRPC4 channel, confirmation, cell-based, second round, Fluo4, HEK293 TRPC4beta/mu-opioid, 1 µM (AID 2461;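 active means primary screen active and over 50% activation in each of two duplicate runs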). The conditions noted are these: Fluo4 calcium fluorescence, at 1 µM; stronger effect = higher value.
Test [3] relates to TRPC4 (transient receptor potential cation channel C4 beta), mouse. The test is described as follows: positive allosteric modulators of mouse TRPC4, confirmation, cell-based, second round, Fluo-4, HEK293 TRPC4beta/mu-opioid, 1 µM (AID 2554;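 active means primary screen hit whose fluorescence ratio, in both repeats, exceeds the weak agonist control mean by 3 SD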). The conditions noted are these: DAMGO EC20, Fluo-4 calcium flux, at 1 µM; stronger effect = higher value. On the technique in general: A change in cytosolic calcium serves as a functional read-out for many receptors and channels.

Test [4] has as its system TRPC4 beta (transient receptor potential cation channel C4), mouse. In words: positive allosteric modulators of mouse TRPC4, confirmation, cell-based, Fluo-4, HEK293 TRPC4beta/mu-opioid (AID 2555;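 active means primary screen hit whose calcium fluorescence ratio, in both repeats, exceeds the weak agonist control mean by 3 SD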). Particulars: DAMGO EC20, Fluo-4 calcium flux, at 10 µM; stronger effect = higher value.
Test [5] deals with Short transient receptor potential channel 4 (Mus musculus) (UniProt Q9QUQ5). The test is described as follows: inhibitors of mouse TRPC4 channel, confirmation, cell-based, Fluo4, HEK293 TRPC4beta/mu-opioid (AID 2636;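 active means calcium signal cut by more than 3 SD below the full-agonist control yet still positive, in both repeats and the earlier primary screen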). The conditions noted are these: DAMGO, Fluo4 calcium flux, at 10 µM; stronger effect = higher value.
Short transient receptor potential channel 4 (Mus musculus), sequence (Q9QUQ5 whole entry, looked up): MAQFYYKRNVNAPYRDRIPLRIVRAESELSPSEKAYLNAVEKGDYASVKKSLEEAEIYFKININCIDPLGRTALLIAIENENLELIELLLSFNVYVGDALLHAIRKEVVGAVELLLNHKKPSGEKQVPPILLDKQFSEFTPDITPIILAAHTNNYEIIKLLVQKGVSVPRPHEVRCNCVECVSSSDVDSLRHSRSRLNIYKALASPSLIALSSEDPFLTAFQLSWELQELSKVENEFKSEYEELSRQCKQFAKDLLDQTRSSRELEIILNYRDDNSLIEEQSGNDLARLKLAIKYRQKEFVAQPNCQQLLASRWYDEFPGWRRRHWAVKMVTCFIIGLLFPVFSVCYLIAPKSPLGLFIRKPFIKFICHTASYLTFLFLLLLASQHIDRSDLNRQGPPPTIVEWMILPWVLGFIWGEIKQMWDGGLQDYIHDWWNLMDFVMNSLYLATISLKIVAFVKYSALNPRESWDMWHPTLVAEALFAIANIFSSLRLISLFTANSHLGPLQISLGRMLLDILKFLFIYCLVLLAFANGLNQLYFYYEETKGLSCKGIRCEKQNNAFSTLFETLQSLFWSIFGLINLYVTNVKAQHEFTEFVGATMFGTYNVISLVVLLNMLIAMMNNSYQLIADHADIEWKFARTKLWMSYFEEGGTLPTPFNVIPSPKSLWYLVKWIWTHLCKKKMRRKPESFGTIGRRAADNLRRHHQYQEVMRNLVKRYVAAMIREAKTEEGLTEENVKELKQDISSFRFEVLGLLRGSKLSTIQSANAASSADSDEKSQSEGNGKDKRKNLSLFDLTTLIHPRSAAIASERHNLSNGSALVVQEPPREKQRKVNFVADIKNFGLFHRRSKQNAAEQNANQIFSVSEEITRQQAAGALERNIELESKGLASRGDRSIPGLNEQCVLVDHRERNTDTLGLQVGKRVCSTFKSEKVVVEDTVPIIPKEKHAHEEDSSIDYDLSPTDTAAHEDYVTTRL
The target is the same in test [6]. The test is described as follows: inhibitors of mouse TRPC4 channel, confirmation, cell-based, second round, Fluo4, HEK293 TRPC4beta/mu-opioid, 1 µM (AID 2637;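 active means calcium signal ratio cut to more than 3 SD under the fully stimulated control mean yet still positive, in both repeats and the primary screen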). The conditions noted are these: Fluo4 calcium flux, DAMGO, at 1 µM; stronger effect = higher value.
Test [7] has the same target. The test is described as follows: mouse TRPC4 channel activators, dose response, cell-based, HEK293 TRPC4/mu-opioid, Fluo-4 calcium (AID 434937;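 active means primary screen activator hit with a dose response curve and TRPC4 channel activation at any tested dose; inactive means no activation, no dose response, or not a primary hit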). The conditions noted are these: HEK293 TRPC4 cells, Fluo-4 calcium fluorescence ratio; series mostly up to 20 µM.
Test [8] shares this target. In words: TRPC4 positive allosteric modulators, dose response, cell-based, HEK293 TRPC4/mu-opioid, Fluo-4 calcium, EC20 DAMGO (AID 434941;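 active means earlier screen potentiator hit that boosts the TRPC4 ion channel at some dose, with a dose response; inactive means no potentiation, no dose response, or not a prior hit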;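 further: calcium entry triggered by an EC20 dose of DAMGO at the co-expressed mu-opioid receptor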). Particulars: HEK293 TRPC4/mu-opioid cells, Fluo-4 calcium fluorescence; series mostly up to 20 µM.
Test [9] has the same target. The test is described as follows: mouse TRPC4 channel inhibitors, dose response, cell-based, HEK293 TRPC4/mu-opioid, Fluo-4 calcium (AID 434942). Particulars: HEK293 TRPC4/mu-opioid cells, DAMGO-evoked Fluo-4 calcium ratio; series mostly up to 20 µM.
Test [10] deals with Short transient receptor potential channel 6 (Mus musculus) (UniProt Q61143). In words: inhibition of mouse TRPC6 channel, confirmation, selectivity assay for TRPC4 inhibitor project, cell-based, HEK293, membrane potential dye, duplicate (AID 434948;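 active means active in primary screen and both duplicates, each dropping signal beyond three positive-control SD with fluorescence still positive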). The conditions noted are these: HEK293 TRPC6, membrane potential dye fluorescence, at 10 µM, stimulated with maximal-effect acetylcholine; stronger effect = higher value.
Short transient receptor potential channel 6 (Mus musculus), sequence (Q61143 whole entry, looked up): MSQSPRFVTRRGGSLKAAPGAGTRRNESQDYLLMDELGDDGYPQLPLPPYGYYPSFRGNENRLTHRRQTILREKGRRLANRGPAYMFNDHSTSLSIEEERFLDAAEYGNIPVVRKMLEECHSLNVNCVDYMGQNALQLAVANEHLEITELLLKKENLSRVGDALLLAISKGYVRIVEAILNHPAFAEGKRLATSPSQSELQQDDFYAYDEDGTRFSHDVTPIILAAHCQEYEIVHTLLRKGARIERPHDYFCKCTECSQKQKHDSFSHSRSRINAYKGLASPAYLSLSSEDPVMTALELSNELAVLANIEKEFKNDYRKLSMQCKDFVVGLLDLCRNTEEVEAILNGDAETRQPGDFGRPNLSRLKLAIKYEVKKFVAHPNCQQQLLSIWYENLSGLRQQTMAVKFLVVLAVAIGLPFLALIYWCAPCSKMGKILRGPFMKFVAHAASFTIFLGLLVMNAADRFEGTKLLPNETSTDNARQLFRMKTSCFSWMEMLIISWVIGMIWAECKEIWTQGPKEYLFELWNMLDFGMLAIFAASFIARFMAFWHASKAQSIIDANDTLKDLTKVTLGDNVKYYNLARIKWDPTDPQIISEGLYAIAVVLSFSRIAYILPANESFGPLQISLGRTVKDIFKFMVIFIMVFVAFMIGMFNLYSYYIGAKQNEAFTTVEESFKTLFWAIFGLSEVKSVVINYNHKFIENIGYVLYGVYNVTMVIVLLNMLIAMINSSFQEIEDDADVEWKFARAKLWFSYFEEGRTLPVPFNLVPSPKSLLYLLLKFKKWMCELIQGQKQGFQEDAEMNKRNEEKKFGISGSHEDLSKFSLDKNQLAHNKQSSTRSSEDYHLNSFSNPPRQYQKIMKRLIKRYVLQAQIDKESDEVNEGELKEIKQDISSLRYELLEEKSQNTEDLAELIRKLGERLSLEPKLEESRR

The target is the same in test [11]. In words: activation of mouse TRPC6 channel, confirmation, selectivity assay for TRPC4 activator project, cell-based, HEK293, membrane potential dye, duplicate (AID 434950;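 active means membrane potential signal rise above negative control mean plus 3 SD in both duplicates, also active in the earlier TRPC4 screen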;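 on activation: 0% = buffer only wells and 100% = acetylcholine maximal-effect wells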). The conditions noted are these: HEK293 TRPC6, membrane potential fluorescence, at 10 µM; stronger effect = higher value.
The target is the same in test [12]. In words: TRPC6 potentiation by TRPC4 potentiator hits, confirmation, selectivity assay for TRPC4 potentiator project, HEK293 cells, membrane potential dye, duplicate (AID 434952;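 active means compound raising the membrane signal above positive-control mean plus 3 SD in both repeats, and a primary screen hit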). The conditions noted are these: HEK293 TRPC6, membrane potential dye fluorescence, at 10 µM, maximal acetylcholine added after compound; stronger effect = higher value.
Test [13] deals with Short transient receptor potential channel 4 (Mus musculus) (UniProt Q9QUQ5). In words: calcium flux activators in TRPC4/5HT1a cells, counter-screen for TRPC4 activator project, cell-based, second counter screen, HEK293 TRPC4/5HT1a, Fluo-4 (AID 434977;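 active means calcium signal rise above buffer-control mean plus 5 SD in both duplicates, and also a hit in the primary screen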;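 on activation: plate controls were assay buffer for no effect and maximal serotonin response for full effect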). Particulars: Fluo-4 calcium flux, at 10 µM; stronger effect = higher value.
Test [14] is described as follows: calcium flux inhibitors in TRPC4/5HT1a cells, confirmation, counter-screen for TRPC4 inhibitor project, cell-based, second counter screen, HEK293 TRPC4/5HT1a, Fluo-4 (AID 434978;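 active means primary screen active whose calcium signal fell more than 3 SD beyond the full-serotonin control mean in both duplicate plates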;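 further: serotonin given first at submaximal then at maximal dose after compound preincubation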). Particulars: Fluo-4 calcium flux, at 10 µM, serotonin added to trigger calcium flux; stronger effect = higher value.
In test [15] the test system is TRPC4 (mouse), co-expressed with 5HT1a in HEK293. The test is described as follows: calcium flux potentiators in TRPC4/5HT1a cells, confirmation, counter-screen for TRPC4 potentiator project, cell-based, second counter screen, HEK293 TRPC4/5HT1a, Fluo-4 (AID 434979;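 active means signal rise over 3 SD above mean of control wells given weak agonist, in both repeats and first screen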). The conditions noted are these: Fluo-4 calcium flux, at 10 µM, serotonin added at its EC20 dose; stronger effect = higher value.

Test [16] is described as follows: calcium flux activation in mu-opioid HEK293 cells, confirmation, counter-screen for TRPC4 activator project, cell-based, HEK293 mu-opioid receptor line (AID 449723;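 active means hit in primary screen, with calcium signal over 5 SD above buffer well mean in both duplicates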;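 further: counter screen cells carry the mu-opioid receptor alone and lack TRPC4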). The conditions noted are these: Fluo-4 calcium fluorescence, at 10 µM; stronger effect = higher value.
Test [17] can be described thus: calcium flux enhancement in mu-opioid HEK293 cells, confirmation, counter-screen for TRPC4 allosteric potentiator project, cell-based, HEK293 mu-opioid receptor line (AID 449724;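 active means calcium signal rise more than 3 SD above the low-dose agonist control mean, in both duplicate plates and the primary screen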;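 further: HEK293 cells carrying mu-opioid receptor only with no TRPC4 channel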). Particulars: Fluo-4 calcium flux, at 10 µM, compound added before EC20 DAMGO stimulus; stronger effect = higher value.

Regarding `Cc1ccc(CC(=O)NCC(c2ccco2)N(C)C)cc1C` (stereo not drawn), the result in test [1], in test [2], in test [3], in [4], in test [5] and in test [6] was inactive. In addition, the outcome in test [7], in [8], in test [9], in test [10], in [11] and in [12] was inactive. Besides, the result in test [13], in test [14], in test [15], in test [16] and in [17] was inactive.

Take `Cc1ccc(-n2c(SCc3cc(=O)n4ccsc4n3)nnc2-c2cccnc2)c(C)c1`: the result in test [1], in [2], in test [3], in test [4], in test [5] and in [6] was inactive. Further, the result in test [7], in test [8], in test [9], in test [10], in test [11] and in [12] was inactive. The outcome in test [13], in [14], in test [15], in [16] and in test [17] was inactive.

In the case of `O=c1c2ccccc2nc(SCc2nc3ccccc3s2)n1CCCO`, the outcome in test [1], in [2], in test [3], in [4], in test [5] and in test [6] was inactive. In addition, the result in [7], in test [8], in [9], in test [10], in test [11] and in test [12] was inactive. In addition, the result in test [13], in [14], in test [15], in [16] and in [17] was inactive.

Turning to `CCOc1ccc2nc(N3CCCC(C(=O)NCC4CCCO4)C3)sc2c1` (stereo not drawn), the result in [1], in test [2], in test [3], in [4], in [5] and in [6] was inactive. In addition, the result in test [7], in test [8], in [9], in test [10], in test [11] and in test [12] was inactive. In addition, the result in test [13], in test [14], in [15], in test [16] and in [17] was inactive.

Turning to `C/C(=C\c1cccc(Cl)c1Cl)C(=O)c1c(C)cc(C)[nH]c1=O`, the result in test [1], in [2], in [3], in test [4], in [5] and in test [6] was inactive. In addition, the outcome in [7], in test [8], in test [9], in test [10], in [11] and in test [12] was inactive. The outcome in test [13], in [14], in test [16] and in test [17] was inactive. The potentiation in test [15] was 16.5% (active).

In the case of `Cc1ccc(C)c2[nH]c(=O)c(C(c3nnnn3C3CCCC3)N3CCOCC3)cc12` (stereo not drawn), the outcome in test [1], in test [2], in [3], in test [4], in [5] and in test [6] was inactive. Also, the result in test [7], in test [8], in test [9], in test [10], in [11] and in test [12] was inactive. Besides, the result in test [13], in [14], in test [15], in test [16] and in test [17] was inactive.

As for `Cc1cc(Br)cc(C)c1OCCCCN(C)C`, the outcome in test [1], in test [2], in test [4], in [5], in test [6] and in test [7] was inactive. Besides, the result in test [8], in [9], in test [10], in test [11], in test [12] and in [13] was inactive. The result in test [14], in test [16] and in [17] was inactive. For the same molecule, the values for the potentiation in test [3] and in test [15] were 23% (active) and 23.5% (active), respectively.

On to `CCCCc1ccc(NC(=O)CSc2nnc(C)c(=O)n2N)cc1`, for which the outcome in test [1], in test [2], in test [3], in test [5], in test [6] and in [7] was inactive. Moreover, the outcome in test [8], in test [9], in [10], in test [11], in test [12] and in test [13] was inactive. The result in test [14], in [16] and in test [17] was inactive. In addition, the potentiation was 14% (active) in test [4] and 43.5% (active) in [15].

Regarding `O=C(CC1CCCCC1)c1c(O)c2ccccc2oc1=O`, the activation in test [1] is 151% (active); in test [11] it was 33.5% (active); in test [13], 62.5% (active); in test [16], 30.8% (active). Moreover, the result in [2], in test [3], in test [4], in test [5], in test [6] and in [7] was inactive. Besides, the result in test [8], in [9], in test [10], in test [12], in test [14] and in test [15] was inactive. The outcome in test [17] was inactive.

Consider `O=C(N/N=C/c1cc2c(cc1Br)OCO2)c1cc2ccccc2o1`, for which the result in test [1], in test [2], in test [3], in test [4], in test [6] and in test [7] was inactive. Further, the result in test [8], in test [9], in test [10], in test [11], in test [12] and in test [13] was inactive. For the same molecule, the outcome in test [14], in test [15], in test [16] and in test [17] was inactive. The inhibition in test [5] is 93% (active).

For the molecule `CCOC(=O)CC(NC(=O)c1cc2cc(Cl)cc(Cl)c2oc1=O)c1cccc([N+](=O)[O-])c1` (stereo not drawn), the result in test [1], in test [2], in test [3], in [5], in [6] and in [7] was inactive. Further, the result in test [8], in [9], in test [10], in test [11], in test [12] and in [13] was inactive. Besides, the result in test [14], in test [15], in [16] and in test [17] was inactive. For the same molecule, the potentiation in [4] was 35% (active).

As for `c1ccc(Cc2nc3ccccc3n2Cc2ccccc2)cc1`, the outcome in [1], in test [2], in test [3], in [4], in [5] and in [6] was inactive. Further, the result in [7], in test [8], in test [9], in test [10], in test [11] and in [12] was inactive. Moreover, the result in test [13], in test [14], in test [15], in test [16] and in test [17] was inactive.

As for `CCOC(=O)CC(NC(=O)c1cc2cc(Br)ccc2oc1=O)c1cccc([N+](=O)[O-])c1` (stereo not drawn), the outcome in test [1], in [2], in test [3], in [4], in [5] and in test [6] was inactive. Also, the result in test [7], in test [8], in [9], in test [10], in [11] and in test [12] was inactive. For the same molecule, the outcome in test [13], in [14], in test [16] and in [17] was inactive. Besides, the potentiation in [15] is 15.9% (active).

As for `COC(=O)CC(NC(=S)NC(=O)c1ccccc1)c1ccc(Br)cc1` (stereo not drawn), the result in [1], in test [2], in [3], in test [5], in test [6] and in [7] was inactive. Moreover, the outcome in test [8], in test [9], in test [10], in test [11], in test [12] and in test [13] was inactive. For the same molecule, the result in test [14], in [16] and in [17] was inactive. Further, the potentiation was 35% (active) in [4] and 12.5% (active) in test [15].

The inhibition is the share of the control response that was lost under treatment.
